Source: PubChem BioAssay (NCI)
The panel holds about 83,000 compounds, 20% with a hit somewhere; the sample as a whole holds those more often.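 Assay: single dose, 48 h. Readout: percent growth (0 = no net growth; negative = cell death). Active: <10.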 Active and inactive are the calls of the source.

Tests used:
Assay in all cases: NCI-60 one-dose screen, 48 h (100 = growth as untreated, 0 = no growth, -100 = all killed)
[1] = tested on: SR leukemia; conditions: 10 µM unless noted
[2] = tested on: RPMI-8226 leukemia; conditions: 10 µM unless noted
[3] = tested on: OVCAR-8 ovarian; conditions: 10 µM unless noted
[4] = tested on: OVCAR-5 ovarian; conditions: 10 µM unless noted
[5] = tested on: SK-OV-3 ovarian; conditions: 10 µM unless noted
[6] = tested on: IGROV1 ovarian; conditions: 10 µM unless noted
[7] = tested on: OVCAR-3 ovarian; conditions: 10 µM unless noted
[8] = tested on: HS 578T breast; conditions: 10 µM
[9] = tested on: NCI/ADR-RES ovarian; conditions: 10 µM unless noted
[10] = tested on: OVCAR-4 ovarian; conditions: 10 µM unless noted

Measured: growth

C/C(=C\C(=N\N=C(N)N)c1ccc(Cl)cc1)c1ccc(Cl)cc1
active: [1] -67.9% | [2] -40.2% | [3] -80.9% | [4] -75.5% | [5] -22.4% | [6] -60.6% | [7] -87.7% | [8] -50.9% | [9] -69.6%

CC(=O)N(C)c1ccc(Nc2cc(C)[nH]c3ccc4ncnc4c23)cc1
inactive: [1] 11.1% | [2] 56.2% | [4] 63.5% | [10] 77.9% | [5] 74.3% | [7] 76.3% | [8] 75.1% | [9] 101%
active: [6] 1.11%

COc1cc2c(cc1OC)C(=O)OC2
inactive: [1] 106% | [2] 367% | [3] 101% | [4] 100% | [10] 108% | [5] 124% | [7] 110% | [8] 109% | [9] 119%

COC(=O)c1cc(Cl)cc([N+](=O)[O-])c1O
inactive: [1] 63.5% | [2] 93.3% | [3] 105% | [4] 93.7% | [10] 122% | [5] 116% | [7] 114% | [8] 107% | [9] 114%

CC(C)(C)CC(C)(C)NCc1cc(C(C)(C)C)cc(CNC(C)(C)CC(C)(C)C)c1O
active: [1] 1.23% | [2] 8.02%
inactive: [3] 86.4% | [4] 68.6% | [5] 81.3% | [6] 61.1% | [7] 79.2% | [8] 67.6% | [9] 55%

CCCC(CCC)NCC(O)c1cc(-c2ccc(C(F)(F)F)cc2)nc(C(F)(F)F)c1 (centres undefined)
inactive: [5] 52.3%
active: [1] -61.4% | [2] -37.7% | [3] -62.8% | [4] -37.9% | [6] -22.9% | [7] -83.1% | [8] -45.5% | [9] -53.9%

Cc1ccc(/C=C/C(=N/N=C(N)N)c2ccccc2)cc1
inactive: [2] 11.1% | [3] 24.6% | [4] 54.4% | [6] 43.1% | [9] 35.2%
active: [1] -9.62% | [5] 9.84% | [7] -28.6% | [8] -5.3%

CCCCCCCCNC(C)C(O)c1ccc(SC(C)C)cc1 (centres undefined)
active: [1] -55% | [3] -5.31% | [7] -83%
inactive: [2] 14.8% | [10] 63.9% | [5] 83.9% | [6] 18.8% | [8] 49.2% | [9] 47.8%

CC1C2CCC(C2)C1COCCOCCO (centres undefined)
inactive: [1] 105% | [2] 108% | [3] 102% | [4] 107% | [5] 110% | [6] 113% | [7] 112% | [8] 110% | [9] 104%

CCOC(=O)c1ccc(N(CCC(=O)O)C(C)=O)cc1
inactive: [1] 129% | [2] 110% | [3] 104% | [4] 102% | [5] 114% | [6] 103% | [7] 120% | [8] 114% | [9] 109%

CCN(CC)c1ccc2nc3c4ccccc4c(=O)cc-3n(-c3ccccc3)c2c1
active: [1] -5.63% | [2] 6.27% | [3] 7.52% | [10] 6.28% | [5] 3.71% | [7] -52.6% | [8] -17.8% | [9] -7.19%
inactive: [4] 10.7%

OC(c1cc2c(Cl)cc(Cl)cc2c2cc(C(F)(F)F)ccc12)C1CCCCN1 (centres undefined)
active: [1] -63.5% | [2] -44.8% | [3] -61% | [4] -78.5% | [5] -18.3% | [6] -67.9% | [7] -86% | [8] -56.1% | [9] -60.4%

CSC(=S)N/N=C(\C)c1ccccn1
inactive: [2] 12% | [3] 14.6% | [4] 27.1% | [5] 30.2% | [6] 19.4% | [8] 38.1% | [9] 12.8%
active: [1] -3.68% | [7] 5.95%

Cc1nn(-c2ccc(Cl)cc2)c(=O)n1CCN1CCOCC1
inactive: [1] 95.3% | [2] 83.1% | [3] 116% | [4] 92.4% | [10] 93.4% | [5] 42.8% | [7] 79.2% | [8] 42.7% | [9] 75.9%

CCCCNCCC(O)c1cc2ccc(C(F)(F)F)cc2c2cc(C(F)(F)F)ccc12 (centres undefined)
active: [1] -70.2% | [2] -42.8% | [3] -77.3% | [4] -79.9% | [5] -34% | [6] -60.9% | [7] -84.8% | [8] -55.2% | [9] -74.5%

c1ccc(C(CC2=NCCCN2)c2ccccc2)cc1
inactive: [1] 103% | [2] 116% | [3] 101% | [4] 95.9% | [5] 95.5% | [6] 108% | [7] 117% | [8] 95.7% | [9] 101%

Cc1c(C)c(C)c([N+](=O)[O-])c([N+](=O)[O-])c1C
inactive: [1] 99.8% | [2] 119% | [3] 102% | [4] 84.5% | [5] 111% | [6] 122% | [7] 98.5% | [8] 96.5% | [9] 99.4%

c1ccc2c(Cc3csc4ccccc34)csc2c1
inactive: [1] 50% | [2] 94.8% | [3] 101% | [4] 101% | [10] 88.3% | [5] 77.7% | [7] 92.5% | [8] 104% | [9] 81.9%

O=C(c1ccccc1)N(CCCCl)C(=O)N(CCCCl)C(=O)c1ccccc1
inactive: [1] 101% | [2] 88.1% | [3] 97.2% | [4] 87% | [5] 84.5% | [6] 90.7% | [7] 93.7% | [8] 93.9% | [9] 91.1%

CCOC(C)(c1ccc(Cl)cc1)C1CCNCC1 (centres undefined)
inactive: [1] 88.1% | [2] 114% | [3] 100% | [4] 102% | [5] 96.1% | [6] 115% | [7] 110% | [8] 92.7% | [9] 92.5%

O=c1[nH]c2ccccc2n2cc3cccnc3c12
inactive: [1] 36% | [2] 89.3% | [3] 63.4% | [4] 140% | [5] 82.5% | [6] 90.2% | [7] 91.8% | [8] 88.4% | [9] 58.8%

CCCCN(CCCC)CCC(=O)c1ccc(OC)c2ccccc12
inactive: [1] 38.9% | [2] 35.6% | [3] 75.3% | [4] 102% | [10] 102% | [5] 107% | [7] 83% | [8] 106% | [9] 107%

COc1cc(CN2CCO[C@H](COc3cccc(F)c3)C2)ccc1Cl
active: [10] 9.51%
inactive: [1] 50.8% | [2] 30.4% | [4] 47.8% | [5] 34.5% | [6] 67.3% | [7] 49.4% | [8] 51.7% | [9] 26%

C/C(CC(=O)NNc1ccc([N+](=O)[O-])cc1)=N\Nc1ccc([N+](=O)[O-])cc1
inactive: [1] 46.9% | [2] 72.1% | [3] 81.3% | [4] 48.8% | [5] 90.6% | [6] 78.3% | [7] 73.7% | [8] 86.2% | [9] 49.7%

CCCCN(CCCC)CCC(O)c1cc2ccc(C(F)(F)F)cc2c2cc(C(F)(F)F)ccc12 (centres undefined)
inactive: [3] 48.6% | [4] 74.9% | [5] 74.2% | [6] 40.3% | [7] 30.2% | [8] 58% | [9] 59.8%
active: [1] -36.8% | [2] -9.02%

CC[C@H](Nc1nc(C)nc(N)c1C#N)c1nc2cccc(NCc3ccc(C(=O)NO)cc3)c2c(=O)n1-c1ccccc1
inactive: [4] 22.5% | [8] 21.6% | [9] 59.4%
active: [1] 0.66% | [3] 2.46% | [10] 5.36% | [5] -16.2% | [6] 5.14% | [7] 4.73%

Cc1ccc(NC(=O)c2nc(S(C)(=O)=O)oc2-c2ccc(F)cc2)cc1Nc1ccc2ncn(C)c(=O)c2c1
inactive: [2] 19.3% | [4] 102% | [10] 104% | [5] 107% | [6] 61.4% | [8] 106% | [9] 96.2%
active: [1] -12.5% | [7] -58.5%

CN1CCN(Cc2ccc(NC(=O)c3cncc(C#Cc4cnc5cccnn45)c3)cc2C(F)(F)F)CC1
active: [1] 5.44% | [3] 5.17% | [10] -21.7% | [5] 7.64% | [6] 5.12% | [7] 1.49% | [8] -17.3%
inactive: [4] 12.7% | [9] 18.3%

Nc1nc(N)c2c(n1)NC(c1sc(Cl)nc1Cl)CC(c1ccccc1)=N2 (centres undefined)
inactive: [1] 19.9% | [3] 60.7% | [4] 76.7% | [10] 94% | [5] 74% | [6] 50.5% | [7] 40.4% | [8] 48.1%

COc1ccc([C@@H]2[C@@H](Cl)C(=O)N2c2cc(OC)c(OC)c(OC)c2)cc1C
active: [1] 9.63% | [2] 8.48% | [7] -5.67%
inactive: [4] 59.7% | [10] 39.1% | [5] 30.4% | [6] 31.6% | [8] 47.9% | [9] 16%
